Data published in PubChem BioAssay (NCATS).
Records with an inconclusive call do not appear. Active and inactive are the calls of the source. Calls come from the whole dose curve; as a rule, active = well fitted curve in the direction sought with a large enough effect; inconclusive = small, poorly fitted or top-dose-only effect, or another doubt; inactive = no such curve, though single readings can be large; an effect the other way counts as inactive or inconclusive.

target: Lysine-specific demethylase 5B (Homo sapiens) (UniProt Q9UGL1); test: Optimization screen for KDM5B Histone Demethylases FDH coupled qHTS against the LOPAC library (AID 1347166); conditions: KDM5B demethylation, FDH-coupled NADH fluorescence (FDH is formaldehyde dehydrogenase); series mostly up to 57.5 µM
Outline: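 KDM5BDeltaAP (200nM final) in 50mM HEPES pH 7.5, 0.01% Tween-20 was preincubated with compound for 10 min at room temperature. A substrate mix of 12.5uM H3K4Me3, 25uM a-ketoglutarate, ascorbate, Fe2+, NAD+ and formaldehyde dehydrogenase was then added. NADH fluorescence (340/450 nm) was read initially and after 30 min.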

Chain of Lysine-specific demethylase 5B (Homo sapiens) (Q9UGL1 whole entry, looked up): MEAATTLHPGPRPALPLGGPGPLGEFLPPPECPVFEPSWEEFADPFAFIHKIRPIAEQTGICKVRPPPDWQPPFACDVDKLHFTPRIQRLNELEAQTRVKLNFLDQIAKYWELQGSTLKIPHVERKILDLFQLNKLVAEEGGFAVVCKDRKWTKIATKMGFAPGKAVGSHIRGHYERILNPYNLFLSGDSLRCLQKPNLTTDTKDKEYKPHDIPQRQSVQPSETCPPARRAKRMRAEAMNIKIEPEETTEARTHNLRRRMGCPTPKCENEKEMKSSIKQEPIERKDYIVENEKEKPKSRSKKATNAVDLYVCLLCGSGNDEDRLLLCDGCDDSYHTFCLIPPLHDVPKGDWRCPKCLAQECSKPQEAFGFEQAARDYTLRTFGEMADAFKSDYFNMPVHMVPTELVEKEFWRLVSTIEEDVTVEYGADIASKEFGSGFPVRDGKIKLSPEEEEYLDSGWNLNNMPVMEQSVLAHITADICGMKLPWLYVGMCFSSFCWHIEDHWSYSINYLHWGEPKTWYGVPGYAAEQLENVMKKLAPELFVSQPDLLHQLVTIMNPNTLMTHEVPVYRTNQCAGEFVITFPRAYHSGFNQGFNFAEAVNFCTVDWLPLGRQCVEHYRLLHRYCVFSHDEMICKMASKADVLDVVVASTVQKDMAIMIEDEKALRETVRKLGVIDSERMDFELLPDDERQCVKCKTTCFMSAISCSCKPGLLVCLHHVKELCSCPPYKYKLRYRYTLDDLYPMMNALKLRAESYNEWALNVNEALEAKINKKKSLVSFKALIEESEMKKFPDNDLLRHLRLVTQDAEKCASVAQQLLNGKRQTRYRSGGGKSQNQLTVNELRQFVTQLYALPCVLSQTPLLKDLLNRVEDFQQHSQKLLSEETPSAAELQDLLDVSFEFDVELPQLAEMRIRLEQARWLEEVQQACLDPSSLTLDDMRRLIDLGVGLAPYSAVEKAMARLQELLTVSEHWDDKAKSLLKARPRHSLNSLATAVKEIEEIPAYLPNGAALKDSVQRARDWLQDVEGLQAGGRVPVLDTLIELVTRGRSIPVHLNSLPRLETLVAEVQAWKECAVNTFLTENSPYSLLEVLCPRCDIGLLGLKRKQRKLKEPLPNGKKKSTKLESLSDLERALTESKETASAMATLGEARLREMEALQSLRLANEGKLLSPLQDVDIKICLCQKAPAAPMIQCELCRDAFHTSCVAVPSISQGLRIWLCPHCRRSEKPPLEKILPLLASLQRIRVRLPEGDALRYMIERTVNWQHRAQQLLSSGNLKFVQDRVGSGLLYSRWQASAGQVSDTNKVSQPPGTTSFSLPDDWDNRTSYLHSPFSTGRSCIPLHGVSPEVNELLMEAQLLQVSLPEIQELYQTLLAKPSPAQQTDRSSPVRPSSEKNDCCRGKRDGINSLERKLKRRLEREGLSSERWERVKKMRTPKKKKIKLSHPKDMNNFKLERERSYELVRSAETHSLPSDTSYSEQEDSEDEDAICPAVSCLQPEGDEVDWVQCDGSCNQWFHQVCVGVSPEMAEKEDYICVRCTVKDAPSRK

Q: For NC[C@@H]1O[C@H](C23CC4CC(CC(C4)C2)C3)Cc2c1ccc(O)c2O, which outcome is on record?
A: Its outcome is “inactive”.

Q: Which outcome does the source give for Nc1nc(Nc2ccccc2)nc2c1ncn2[C@@H]1O[C@H](CO)[C@@H](O)[C@H]1O here?
A: Its outcome is “inactive”.

Q: With O=C(O)/C=C/C(O)c1ccc(Cl)cc1 (centres undefined) as the compound, how does the outcome read?
A: Its outcome is “inactive”.

Q: For CNC(=O)[C@H]1O[C@@H](n2cnc3c(NCc4ccc(N)cc4)ncnc32)[C@H](O)[C@@H]1O, which outcome is on record?
A: The outcome was “inactive”.

Q: Which outcome does the source give for C[N+]1(C)C2CC(OC(=O)[C@H](CO)c3ccccc3)CC1C1OC12 (some centres undefined) here?
A: Its outcome is “inactive”.

Q: With CC(COc1ccc(/C=C/c2ccccc2)cc1)[N+](C)(C)C (centres undefined) as the compound, how does the outcome read?
A: Its outcome is “inactive”.

Q: With Brc1c(Br)c(Br)c2n[nH]nc2c1Br as the compound, how does the outcome read?
A: The outcome was “inactive”.

Q: With NCCCS(=O)(=O)O as the compound, how does the outcome read?
A: Its outcome is “inactive”.

Q: With CC(C)Cc1ccc([C@H](C)C(=O)O)cc1 as the compound, how does the outcome read?
A: The outcome was “inactive”.

Q: For CNCC[C@H](Oc1ccc(C(F)(F)F)cc1)c1ccccc1, which outcome is on record?
A: Its outcome is “inactive”.

Q: For CCN(CC)c1ncnc2c1ncn2[C@@H]1O[C@H](COP(=O)(O)OP(=O)(O)C(Br)(Br)P(=O)(O)O)[C@@H](O)[C@H]1O, which outcome is on record?
A: The outcome was “inactive”.

Q: Which outcome does the source give for CO/N=C(\C(=O)N[C@@H]1C(=O)N2C(C(=O)O)=C(COC(C)=O)CS[C@H]12)c1csc(N)n1 here?
A: Its outcome is “inactive”.

Q: Which outcome does the source give for O=C(c1ccc(OCCCc2cnc[nH]2)cc1)C1CC1 here?
A: Its outcome is “inactive”.

Q: Which outcome does the source give for CCN1/C(=C/C(C)=O)Sc2ccc(OC)cc21 here?
A: Its outcome is “inactive”.

Q: For CC(C)(C=O)Cc1cc(C(C)(C)C)c(O)c(C(C)(C)C)c1, which outcome is on record?
A: Its outcome is “inactive”.

Q: For NC(CCCP(=O)(O)O)C(=O)O (centres undefined), which outcome is on record?
A: Its outcome is “inactive”.

Q: Which outcome does the source give for Cn1cc(C2=C(c3ccc(Cl)cc3Cl)C(=O)NC2=O)c2ccccc21 here?
A: Its outcome is “inactive”.

Q: With CN1C2CCC1CC(OC(=O)C(O)c1ccccc1)C2 (centres undefined) as the compound, how does the outcome read?
A: The outcome was “inactive”.

Q: Which outcome does the source give for CNC(=O)[C@H]1O[C@@H](n2cnc3c(NCc4cccc(I)c4)ncnc32)[C@H](O)[C@@H]1O here?
A: Its outcome is “inactive”.

Q: Which outcome does the source give for CSc1nc(N)c2ncn([C@@H]3O[C@H](COP(=O)(O)OP(=O)(O)OP(=O)(O)O)[C@@H](O)[C@H]3O)c2n1 here?
A: The outcome was “inactive”.

Q: For OCC1O[C@H](O)C(Cl)C(O)C1O (some centres undefined), which outcome is on record?
A: The outcome was “inactive”.

tested on: not listed separately; test: HepG2 cells viability qHTS for Zika virus inhibitors (AID 1347168); conditions: Zika counter-screen; series mostly up to 45.9 µM
Outline: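 Luminescent ATP readout (CellTiter Glo) after 30 min at 37 degrees C gives viability; cells in DMEM + 4% FBS were treated 24 to 48 hours with compound, following overnight attachment.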

Q: Which outcome does the source give for O=C1NC(=O)/C(=C/c2ccc(-c3ccc(F)cc3O)o2)S1 here?
A: Its outcome is “inactive”.

Q: Which outcome does the source give for COc1ccc(Br)cc1S(=O)(=O)NC(=O)/C=C/c1ccccc1Cc1ccc2ccccc2c1 here?
A: The outcome was “inactive”.

Q: Which outcome does the source give for O=C(c1cc(O)c(O)c([N+](=O)[O-])c1)c1ccccc1F here?
A: Its outcome is “inactive”.
